Assay [1] concerns PRMT1 (protein arginine N-methyltransferase 1). Description: PRMT1 binders on small-molecule microarrays, primary screen, biochemical, small-molecule microarray, 635 nm fluorescence (AID 1088).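 Also: binding of Prmt1 protein to compounds spotted on small-molecule microarray slides.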 As to conditions: small-molecule microarray binding, higher = more signal.
The nature of assay [2]: yeast growth modulation, basal conditions, primary screen, YJM789 clinical isolate, OD600, 24 h (AID 1089).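 Also: growth of clinical yeast isolate S. cerevisiae YJM 789 seeded 1000 cells per well; test concentration not given here.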 The note with it: S. cerevisiae YJM789 growth, higher = more signal, called active from +8 up or from −8 down.
A short description of assay [3]: fission yeast growth modulation, primary screen, strain 972, OD600, 24 h, no modulator (AID 1090).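 Also: basal condition with compound alone and no growth modifier present; test concentration not given here.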 The note with it: S. pombe 972 growth, higher = more signal, called active from +8 up or from −8 down.
A short description of assay [4]: S. cerevisiae growth modulation with rapamycin, primary screen, strain BY4716, OD600, 96 h (AID 1091). Also: test concentration not given here. The note with it: higher = more signal, called active from +8 up or from −8 down.
For assay [5], the target named is Torsin-1A-interacting protein 2 (Homo sapiens) (UniProt Q8NFQ8). Description: LULL1 binders on small-molecule microarray, primary screen, cell lysate, human LULL1 lysate, 635/667 nm fluorescence (AID 1092).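 Also: probe is lysate of COS7 cells overexpressing human LULL1; score merges per-feature 667 nm fluorescence with signal-to-noise.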 As to conditions: hLULL1 lysate binding, 635 nm fluorescence, higher = more signal.
Sequence of Torsin-1A-interacting protein 2 (Homo sapiens) (Q8NFQ8 whole entry, looked up): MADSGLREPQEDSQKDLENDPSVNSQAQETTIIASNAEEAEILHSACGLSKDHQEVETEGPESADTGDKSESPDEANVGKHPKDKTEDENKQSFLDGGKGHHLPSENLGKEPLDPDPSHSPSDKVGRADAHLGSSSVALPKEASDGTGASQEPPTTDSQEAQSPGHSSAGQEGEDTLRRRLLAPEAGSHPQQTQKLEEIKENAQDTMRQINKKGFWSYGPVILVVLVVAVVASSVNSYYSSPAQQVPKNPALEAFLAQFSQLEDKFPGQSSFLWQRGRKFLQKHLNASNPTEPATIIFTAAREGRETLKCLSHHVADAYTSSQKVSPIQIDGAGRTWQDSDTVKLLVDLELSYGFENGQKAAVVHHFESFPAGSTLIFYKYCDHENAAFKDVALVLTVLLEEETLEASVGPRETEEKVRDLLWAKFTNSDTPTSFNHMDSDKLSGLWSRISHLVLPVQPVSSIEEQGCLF
A short description of assay [6]: E. coli growth modulation, two-sided OD650, primary screen, E. coli filamentation project, strain DRC41, 24 h (AID 1093).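 Also: MC1000 strain lacking acrAB efflux and sulA so SOS filamentation is blocked; test concentration not given here.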 As to conditions: OD650, 24 h, higher = more signal, called active from +8 up or from −8 down.
The nature of assay [7]: small-molecule microarray binders of probe aLefty2, primary screen, biochemical, biotinylated probe, 635/667 nm fluorescence (AID 1094).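 Also: score merges spot fluorescence near 667 nm with spot signal-to-noise ratio.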 The note with it: higher = more signal.
For assay [8], the system named is Noggin (protein binding on small-molecule microarray). Description: Noggin binders on small-molecule microarray, primary screen, biochemical, 635/667 nm fluorescence (AID 1095).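 Also: score merges 667 nm feature fluorescence with signal to noise over triplicate slides.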 As to conditions: 635 nm fluorescence, higher = more signal.
The target of assay [9] is Neurogenic locus notch homolog protein 3 (Homo sapiens) (UniProt Q9UM47). Description: NOTCH3 binders on small-molecule microarray, primary screen, biochemical, 635/667 nm fluorescence (AID 1096). The note with it: NOTCH3 binding, 635 nm fluorescence, higher = more signal.
Sequence of Neurogenic locus notch homolog protein 3 (Homo sapiens) (Q9UM47 whole entry, looked up): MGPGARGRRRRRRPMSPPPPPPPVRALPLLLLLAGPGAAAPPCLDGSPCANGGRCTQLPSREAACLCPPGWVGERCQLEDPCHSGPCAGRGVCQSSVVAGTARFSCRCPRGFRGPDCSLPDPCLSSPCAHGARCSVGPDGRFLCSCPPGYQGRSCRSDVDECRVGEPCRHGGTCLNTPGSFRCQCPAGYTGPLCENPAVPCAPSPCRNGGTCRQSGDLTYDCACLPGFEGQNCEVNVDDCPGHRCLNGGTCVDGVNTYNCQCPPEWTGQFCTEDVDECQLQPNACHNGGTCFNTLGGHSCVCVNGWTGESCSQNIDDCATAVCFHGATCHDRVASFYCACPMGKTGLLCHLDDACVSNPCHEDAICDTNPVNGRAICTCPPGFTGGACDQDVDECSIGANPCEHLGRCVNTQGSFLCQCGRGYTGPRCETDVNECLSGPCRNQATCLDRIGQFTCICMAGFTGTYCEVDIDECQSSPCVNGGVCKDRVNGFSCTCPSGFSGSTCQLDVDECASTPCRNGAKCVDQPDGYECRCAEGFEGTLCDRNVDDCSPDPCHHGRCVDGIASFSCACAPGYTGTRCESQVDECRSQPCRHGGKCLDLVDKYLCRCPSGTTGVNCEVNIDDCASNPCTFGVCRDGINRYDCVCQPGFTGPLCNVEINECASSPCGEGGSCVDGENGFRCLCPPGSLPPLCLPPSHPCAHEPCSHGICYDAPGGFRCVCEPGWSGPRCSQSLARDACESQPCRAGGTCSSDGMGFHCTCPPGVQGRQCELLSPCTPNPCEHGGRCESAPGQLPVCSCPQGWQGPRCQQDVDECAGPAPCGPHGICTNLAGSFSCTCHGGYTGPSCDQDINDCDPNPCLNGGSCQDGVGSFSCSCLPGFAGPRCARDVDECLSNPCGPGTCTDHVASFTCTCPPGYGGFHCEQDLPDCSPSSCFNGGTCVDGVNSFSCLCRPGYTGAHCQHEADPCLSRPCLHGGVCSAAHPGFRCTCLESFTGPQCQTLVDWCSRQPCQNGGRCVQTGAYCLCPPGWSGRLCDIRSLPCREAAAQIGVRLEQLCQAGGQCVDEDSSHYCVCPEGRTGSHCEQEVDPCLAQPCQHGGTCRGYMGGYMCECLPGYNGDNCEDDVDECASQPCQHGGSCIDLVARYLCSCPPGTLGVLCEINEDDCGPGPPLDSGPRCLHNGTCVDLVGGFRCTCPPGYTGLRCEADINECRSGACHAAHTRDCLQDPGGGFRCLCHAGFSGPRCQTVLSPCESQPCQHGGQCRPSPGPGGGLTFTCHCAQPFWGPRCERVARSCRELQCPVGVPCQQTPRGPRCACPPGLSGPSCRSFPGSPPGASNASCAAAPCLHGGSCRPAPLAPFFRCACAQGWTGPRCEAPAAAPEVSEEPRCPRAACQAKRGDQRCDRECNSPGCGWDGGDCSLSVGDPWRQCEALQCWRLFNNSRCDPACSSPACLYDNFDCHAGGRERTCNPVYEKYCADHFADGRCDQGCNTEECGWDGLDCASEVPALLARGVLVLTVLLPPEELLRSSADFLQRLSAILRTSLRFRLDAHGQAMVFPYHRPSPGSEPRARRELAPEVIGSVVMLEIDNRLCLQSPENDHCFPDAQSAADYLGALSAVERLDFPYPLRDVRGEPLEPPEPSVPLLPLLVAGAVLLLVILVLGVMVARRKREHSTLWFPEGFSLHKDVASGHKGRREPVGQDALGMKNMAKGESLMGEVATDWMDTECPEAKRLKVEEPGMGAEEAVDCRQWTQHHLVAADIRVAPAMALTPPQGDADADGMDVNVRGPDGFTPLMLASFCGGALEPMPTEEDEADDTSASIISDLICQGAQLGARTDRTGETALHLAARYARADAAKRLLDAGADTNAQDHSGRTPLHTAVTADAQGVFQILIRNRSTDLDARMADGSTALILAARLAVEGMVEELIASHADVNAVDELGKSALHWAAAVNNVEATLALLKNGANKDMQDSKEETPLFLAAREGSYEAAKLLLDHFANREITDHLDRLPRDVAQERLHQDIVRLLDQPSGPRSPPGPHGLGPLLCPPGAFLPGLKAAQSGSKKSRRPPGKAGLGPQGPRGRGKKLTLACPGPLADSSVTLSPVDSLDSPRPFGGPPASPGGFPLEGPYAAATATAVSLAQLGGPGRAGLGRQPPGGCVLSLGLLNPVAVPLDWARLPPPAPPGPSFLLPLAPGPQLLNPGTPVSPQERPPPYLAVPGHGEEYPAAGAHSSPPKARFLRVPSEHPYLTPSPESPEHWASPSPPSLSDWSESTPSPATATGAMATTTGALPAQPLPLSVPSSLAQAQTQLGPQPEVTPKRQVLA
Assay [10] can be described thus: small-molecule microarray binders of probe aEGFR, primary screen, biochemical, biotinylated probe, 635/667 nm fluorescence (AID 1097).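 Also: probe is a biotinylated anti-EGFR antibody binding compounds printed on slides; score combines fluorescence near 667 nm and signal to noise of each spot.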 The note with it: higher = more signal.
For assay [11], the system named is Plasmodium falciparum Sir2 (PF13_0152, Sir2A). The assay is described as follows: pfSir2 binders on small-molecule microarrays, primary screen, biochemical, small-molecule microarray, 635 nm fluorescence (AID 1098).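 Also: score merges spot fluorescence intensity with its signal-to-noise ratio.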 As to conditions: small-molecule microarray binding, fluorescence 635 nm; higher = more signal.
Assay [12] is described as follows: small-molecule microarray binders of probe aDKK1, primary screen, biochemical, biotinylated probe, 635/667 nm fluorescence (AID 1099).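 Also: score merges 667nm spot fluorescence with signal to noise across triplicate slides; reference of the scale not given here.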 As to conditions: higher = more signal.
Assay [13] in a line: small-molecule microarray binders of probe aCHRDL2, primary screen, biochemical, biotinylated probe, 635/667 nm fluorescence (AID 1100). As to conditions: higher = more signal.
A short description of assay [14]: splicing luciferase reporter signal modulators, primary screen, spliceosome inhibition project, cell-based, HEK293, splice +/- reporter (AID 1101).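 Also: HEK293 cells carrying a splicing-competent luciferase reporter gene; test concentration not given here.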 The note with it: luminescence, 24 h, higher = more signal, called active from +8 up or from −8 down.
Assay [15] has as its target Fibroblast growth factor 10 (Homo sapiens) (UniProt O15520). Description: FGF10 binders on small-molecule microarrays, primary screen, biochemical, small-molecule microarray, 635 nm fluorescence (AID 1102). The note with it: FGF10 binding, fluorescence 635 nm, higher = more signal.
Assay [16] relates to glycogen synthase kinase-3 (GSK3A per assay name; protocol says GSK3B). Description: GSK3 binders on small-molecule microarrays, primary screen, biochemical, small-molecule microarray, 635 nm fluorescence, GSK3A (AID 1103). Also: the record names both GSK3A and GSK3B. As to conditions: small-molecule microarray binding, fluorescence 635 nm; higher = more signal.
For assay [17], the target named is Epidermal growth factor receptor (Homo sapiens) (UniProt P00533). The assay is described as follows: EGFR binders on small-molecule microarrays, primary screen, biochemical, small-molecule microarray, 635 nm fluorescence (AID 1104).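 Also: score merges 667 nm emission intensity with spot signal to noise over triplicate slides.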 As to conditions: EGFR binding, higher = more signal.
Sequence of Epidermal growth factor receptor (Homo sapiens) (P00533 whole entry, looked up): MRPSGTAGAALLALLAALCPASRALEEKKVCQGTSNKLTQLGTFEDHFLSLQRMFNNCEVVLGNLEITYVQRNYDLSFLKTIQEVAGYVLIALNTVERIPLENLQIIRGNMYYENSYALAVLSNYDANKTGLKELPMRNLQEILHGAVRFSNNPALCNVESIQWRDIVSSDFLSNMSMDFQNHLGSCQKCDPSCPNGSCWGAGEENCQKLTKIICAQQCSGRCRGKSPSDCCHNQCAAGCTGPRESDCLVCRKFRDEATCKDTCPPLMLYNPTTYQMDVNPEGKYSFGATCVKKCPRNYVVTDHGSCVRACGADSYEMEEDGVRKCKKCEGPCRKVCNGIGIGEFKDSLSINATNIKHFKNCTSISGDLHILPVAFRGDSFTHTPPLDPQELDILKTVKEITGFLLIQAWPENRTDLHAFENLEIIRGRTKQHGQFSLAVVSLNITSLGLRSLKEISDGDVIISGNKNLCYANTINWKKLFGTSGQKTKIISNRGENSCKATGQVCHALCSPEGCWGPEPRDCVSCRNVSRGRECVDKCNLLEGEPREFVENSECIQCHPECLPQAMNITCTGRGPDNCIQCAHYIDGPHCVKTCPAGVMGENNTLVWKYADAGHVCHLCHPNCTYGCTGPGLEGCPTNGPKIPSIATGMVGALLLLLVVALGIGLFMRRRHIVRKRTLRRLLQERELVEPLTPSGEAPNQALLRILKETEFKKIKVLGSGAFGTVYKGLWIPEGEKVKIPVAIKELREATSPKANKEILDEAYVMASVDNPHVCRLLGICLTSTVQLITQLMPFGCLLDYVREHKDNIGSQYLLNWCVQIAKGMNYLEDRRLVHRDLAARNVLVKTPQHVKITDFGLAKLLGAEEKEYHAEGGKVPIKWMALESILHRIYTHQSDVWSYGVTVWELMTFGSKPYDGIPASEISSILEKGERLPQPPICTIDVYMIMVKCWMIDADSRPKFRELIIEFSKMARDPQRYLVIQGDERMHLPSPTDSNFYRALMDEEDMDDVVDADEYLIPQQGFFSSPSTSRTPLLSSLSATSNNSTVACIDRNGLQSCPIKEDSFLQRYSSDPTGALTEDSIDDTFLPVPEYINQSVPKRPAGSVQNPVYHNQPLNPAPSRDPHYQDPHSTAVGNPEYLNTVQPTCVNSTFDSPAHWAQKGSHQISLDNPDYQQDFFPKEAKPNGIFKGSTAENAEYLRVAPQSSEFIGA
Assay [18] deals with Follistatin-related protein 3 (Homo sapiens) (UniProt O95633). Description: FSTL3 binders on small-molecule microarrays, primary screen, biochemical, small-molecule microarray, 635 nm fluorescence (AID 1105).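 Also: score merges emission near 667 nm and signal to noise per printed spot across three slides.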 As to conditions: FSTL3 binding, higher = more signal.
Sequence of Follistatin-related protein 3 (Homo sapiens) (O95633 whole entry, looked up): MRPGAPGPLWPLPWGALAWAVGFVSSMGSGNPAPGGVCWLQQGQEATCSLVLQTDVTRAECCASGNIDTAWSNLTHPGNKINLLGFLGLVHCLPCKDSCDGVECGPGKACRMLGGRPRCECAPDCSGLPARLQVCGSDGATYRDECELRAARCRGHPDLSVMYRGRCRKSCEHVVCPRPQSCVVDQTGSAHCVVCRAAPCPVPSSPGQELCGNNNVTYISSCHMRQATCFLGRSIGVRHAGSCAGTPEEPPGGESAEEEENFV
The target of assay [19] is Dickkopf-related protein 1 (Homo sapiens) (UniProt O94907). The assay is described as follows: DKK1 binders on small-molecule microarrays, primary screen, biochemical, small-molecule microarray, 635 nm fluorescence scan (AID 1106).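 Also: score merges emission near 667 nm with signal to noise over three replicate slides.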 As to conditions: DKK1 binding, higher = more signal.
Sequence of Dickkopf-related protein 1 (Homo sapiens) (O94907 whole entry, looked up): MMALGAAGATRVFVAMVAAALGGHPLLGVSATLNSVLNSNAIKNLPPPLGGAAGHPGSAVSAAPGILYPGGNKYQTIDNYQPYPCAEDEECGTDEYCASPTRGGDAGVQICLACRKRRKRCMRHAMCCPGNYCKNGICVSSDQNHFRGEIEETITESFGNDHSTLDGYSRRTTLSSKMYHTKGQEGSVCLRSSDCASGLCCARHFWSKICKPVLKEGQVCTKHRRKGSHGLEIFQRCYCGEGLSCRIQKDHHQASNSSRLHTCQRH
Assay [20] deals with Inhibin beta A chain (activin A). Description: INHBA (activin A) binders on microarrays, primary screen, biochemical, small-molecule microarray, 635 nm fluorescence scan (AID 1107).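 Also: mouse activin A protein probed at 4.33 µg/mL on printed slides; score merges bound-protein fluorescence near 667 nm with spot signal-to-noise.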 The note with it: small-molecule microarray binding, higher = more signal.

Structures are written as SMILES. Activity calls are given as the source filed them.

Sequence of Fibroblast growth factor 10 (Homo sapiens) (O15520 whole entry, looked up): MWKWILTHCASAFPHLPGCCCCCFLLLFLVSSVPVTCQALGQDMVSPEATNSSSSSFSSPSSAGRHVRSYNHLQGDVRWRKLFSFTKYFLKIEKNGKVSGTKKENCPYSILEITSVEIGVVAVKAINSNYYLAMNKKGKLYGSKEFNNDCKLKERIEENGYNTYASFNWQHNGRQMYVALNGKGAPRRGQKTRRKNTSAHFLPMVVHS

In the case of `O=C1C2C=CC(C(O)C(c3ccccc3)c3ccccc3)N(Nc3ccccc3)C2C(=O)N1c1ccccc1` (stereo not given), the composite z-score in assay [1] is 1.55; in assay [5], 3.23; in assay [7], 0.0731; in assay [8], 0.351; in assay [9] it was 1.03; in assay [10] it was 0.056. Besides, the composite z-score in assay [11] was found to be 1.46; in assay [12], 0.467; in [13], 0.741; in [15], 0.68; in [16], 1.32; in [17], 0.385. For the same compound, the composite z-score in assay [18] was 1.44; in [19], -0.42; in assay [20], 0.221. Moreover, the z-score in assay [2] was 0.838 (inactive); in assay [3], 0.0855 (inactive); in [4], 0.281 (inactive); in [6] it was -1.15 (inactive); in assay [14], -0.384 (inactive).

As to `C=C(CCCC)C(=O)CC[C@H](OC(=O)c1cccnc1)c1ccc(CO)o1`, the composite z-score in [1] turned out to be 1.55; in assay [5], 2.07; in assay [7], 0; in assay [8], 1.47; in assay [9], 1.13; in assay [10], 0.045. For the same compound, the composite z-score in assay [11] was 1.3; in [12], -0.013; in assay [13] it was -0.519; in assay [15], 1.13; in assay [16], 1.17; in assay [17] it was 0.266. The composite z-score in [18] came to 1.3; in assay [19], 1.36; in assay [20] it was 1.19. Besides, the z-score was -0.697 (inactive) in assay [2]; -0.176 (inactive) in assay [3]; -0.036 (inactive) in [4]; -0.0138 (inactive) in assay [6]; 0.981 (inactive) in [14].

Take `CC(C)(C)N1CC=CC23O[C@@H]4/C=C\CCCOC(=O)C4[C@H]2C(=O)N(CCCCCCO)[C@@H]3C1=O` (stereo not given in full): the composite z-score is -0.0574 in assay [1]; 1.24 in [5]; -0.302 in [7]; -1.19 in assay [8]; -0.052 in [9]; 0.252 in assay [10]. The composite z-score in [11] was 0.873; in assay [12], -0.204; in [13] it was 0.63; in assay [15] it was -0.374; in assay [16], -0.749; in assay [17] it was -0.741. For the same compound, the composite z-score in assay [18] is 0.0927; in assay [19] it was -0.857; in [20], 0.705. In addition, the z-score is -3.01 (inactive) in assay [2]; -0.927 (inactive) in assay [3]; -0.624 (inactive) in [4]; 1.42 (inactive) in assay [6]; -0.725 (inactive) in assay [14].

Consider `O=C1O[C@H](c2ccccc2)[C@H](c2ccccc2)N2[C@H]1[C@@H](C(=O)N1CCN(c3ncccn3)CC1)[C@]1(C(=O)Nc3ccccc31)[C@H]2c1ccc(O)cc1`, for which the composite z-score is 1.51 in [1]; 3.06 in assay [5]; 0.032 in assay [7]; 0.0775 in [8]; 0.305 in [9]; -0.0936 in [10]. The composite z-score in [11] was 0.612; in [12], 0.571; in assay [13], 0.544; in assay [15] it was 0.506; in assay [16] it was 0.799; in assay [17], -0.149. In addition, the figures for the composite z-score in assay [18], in assay [19] and in [20] were -0.0987, 0.165 and 0.0112, respectively. Besides, the z-score is 1.92 (inactive) in assay [2]; 0.116 (inactive) in [3]; 3.6 (inactive) in assay [4]; 0.913 (inactive) in assay [6]; -0.117 (inactive) in assay [14].

With `CC(C)CNC(=O)[C@@]1(C)c2ccccc2C(=O)N(Cc2cc(F)cc(C(F)(F)F)c2)[C@H]1c1ccc(CO)cc1`, the composite z-score is 1.56 in [1]; 2.6 in assay [5]; -0.0172 in assay [7]; 0.602 in assay [8]; 0.616 in assay [9]; -0.165 in assay [10]. The composite z-score in [11] was 0.972; in [12], -0.162; in assay [13] it was 0.35; in assay [15] it was 0.398; in assay [16] it was 0.729; in assay [17] it was 0.181. Further, the values for the composite z-score in assay [18], in assay [19] and in assay [20] were 0.379, 0.343 and 0.938, respectively. Moreover, the z-score in [2] is -1.08 (inactive); in assay [3] it was -0.428 (inactive); in assay [4] it was -0.629 (inactive); in assay [6], 0.149 (inactive); in assay [14] it was 0.451 (inactive).
